Source: PubChem BioAssay AID1347417 (National Center for Advancing Translational Sciences (NCATS), 2020)
Among all 120,000 compounds or so, about 5,300 (4.4%) were called active. Roughly 22% stayed inconclusive and do not appear here. This excerpt belongs to a sample that is enriched for actives. Values without a mark were called inactive. Calls follow the shape of the dose curve; as a rule, active = well fitted inhibition curve with a large enough effect; inconclusive = small, poorly fitted or top-dose-only effect; inactive = no such curve, though single readings can be large or run the other way.

Test: qHTS Primary assay for Inhibitors of Plasmodium falciparum Dd2 growth in vitro; also: nearly all actives have a fitted effect of over 65% in size;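 as to activity, negative = inhibition: plate controls were DMSO vehicle for no effect and reference drug for full effect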
Settings: P. falciparum Dd2 growth, SYBR Green, 72 h; series mostly up to 28.9 µM; activity, negative = inhibition: at the top concentration
In short: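 Readout: SYBR Green fluorescence, 485 nm excitation, 535 nm emission, after ~16 h lysis at 37C. Before that, Dd2-infected red cells (2.5% hematocrit) grew 72 h with compound, 29 uM top final concentration.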
Potency is read from the fitted curve at half-maximal effect.

Compound | activity, negative = inhibition | Potency | outcome
CS(=O)(=O)N1CCC(OC2CCN(C(=O)c3cccc(Cl)c3)CC2)CC1 | 22.5% |  | 
COc1ccc2nc(C[C@@H]3C[C@@H](C(C)C)[C@H](CNC(=O)CC(C)(C)CC(=O)O)C=C3C)[nH]c2c1 |  |  | inactive
Cn1ccnc1C(=O)N1CCCCCCNC(=O)[C@@H]2CCCC[C@@H]21 | -9.02% |  | 
COc1ccc(-c2nc(C3CC3)nc3c2CCN([S+](=O)([O-])c2ccccc2)CC3)cc1 |  | 7.94 µM (active) | 
CC#CCn1cc2c3c(cccc31)[C@H](CC(C)C)N[C@H](C(=O)NCc1ccccc1OC)C2 | -14.8% |  | 
Cc1cc(CN(C)C(=O)c2cc(COc3ccc(F)cc3F)on2)on1 | -11% |  | 
CCn1nccc1C(=O)N1CCn2nnc(CCC(=O)NCc3ccccc3)c2C1 | -10.8% |  | 
Cc1c(C(=O)N(C)C)sc2c1c(=O)n(-c1ccc(F)cc1)c(=O)n2CC(=O)N(C)c1ccccc1 |  |  | inactive
O=C(CSc1nccn1C1CCCC1)Nc1cc(C(F)(F)F)ccc1Cl |  | 11.2 µM (active) | 
O=C1NCc2ccccc2CC12CCN(Cc1cccc(Cl)c1)CC2 | -22.5% |  | 
CC(=O)c1c(C)nn(CC(=O)N2C[C@H](O)[C@@H](N3CCC(O)CC3)C2)c1C |  |  | inactive
Cc1ccc(Cn2c(=O)n(CCCC(=O)NCc3ccccc3Cl)c(=O)c3ccccc32)cc1 | -5.57% |  | 
O=C([C@@H]1CCCN1C1CCNCC1)N1CCN(Cc2cccnc2)CC1 | -4.31% |  | 
CNC(=O)[C@@H]1CN(C(=O)C2CC=CCC2)C[C@H]1c1nc(C)no1 (some centres not stated) | -11.6% |  | 
COC[C@@H]1CN(C(=O)c2cc(C)oc2C)C[C@H]1c1nc(C2CC2)no1 | -24.6% |  | 
CCc1ccc(NC(=O)c2cc(S(=O)(=O)NC3CCCCCC3)ccc2F)cc1 |  | 7.94 µM (active) | 
O=c1cc(N2CCOCC2)cnn1Cc1cc(C(F)(F)F)ccc1F |  |  | inactive
O=C(Nc1ccc(OC(F)(F)F)cc1)c1cc2c(=O)n3ccccc3nc2s1 | -6.4% |  | 
CCC(=O)N1N=C(c2ccc(OC)cc2)CC1c1cn(-c2ccccc2)nc1-c1cccs1 (configuration not stated) |  | 11.2 µM (active) | 
Cc1ccc2c(c1)N1C(=O)OC[C@@H]1CCN(C(=O)Nc1ccccc1)C2 | -6.37% [at 44.1 µM] |  | 
CCOC(=O)c1c(NC(=O)Cc2coc3ccc(CC)cc23)sc2c1CCC2 |  |  | inactive
Cc1ccc(CN2CCC3OCCN(Cc4ccccc4)C(=O)C3C2)o1 (configuration not stated) |  |  | inactive [at 44.1 µM]
COC[C@H]1CCCN1C(=O)C(C)[C@@H]1CC[C@@]2(C)CC[C@H](NC(C)=O)[C@@H](C)[C@@H]2[C@H]1O (some centres not stated) |  |  | inactive [at 44.1 µM]
COCC1CN(C(C)=O)CC12CCN(Cc1ccccc1OC)CC2 (configuration not stated) |  |  | inactive

Compound | activity, negative = inhibition | Potency | outcome
COc1ccccc1Nc1cnc2ccc(-c3ccc(OC)c(OC)c3)nn12 |  | 1.12 µM (active) | 
CC(C)c1ccc(NC(=O)c2cc(S(=O)(=O)N3CCc4ccccc4C3)ccc2F)cc1 | 29.4% |  | 
COCc1nc(CCNC(=O)CCc2ccccc2)no1 | 37.7% |  | 
Cc1ccc2oc(C(=O)N(C)CCc3ccccc3)c(C)c2c1 |  |  | inactive
COc1ccc(Cn2ccnc2SCC(=O)Nc2ccc3c(c2)OCO3)cc1 |  |  | inactive
CCOc1ccccc1N(CC)C(=O)c1cc2ccc3cccnc3c2[nH]1 |  | 12.6 µM (active) | 
CN1CCOC(CNc2ncc(C(C)(C)C(=O)O)c(N3CCOCC3)n2)C1 (configuration not stated) | 5.27% |  | 
COCCOC1CN(C2CCN(C(=O)c3ccc(OC)nc3)CC2)C12CCCCC2 (configuration not stated) | -1.15% |  | 
COc1ccc(CN2C[C@H]3CN(Cc4ccccc4)CCN3C2=O)cc1 |  |  | inactive [at 44.1 µM]
COc1cc(NC(=O)c2nc3ccccc3nc2C)cc(OC)c1OC |  |  | inactive
O=C(NC1CCN(Cc2ccccc2)CC1)c1ccc(Cn2c(=O)c3ccccc3n(Cc3cccc(F)c3)c2=O)cc1 |  | 7.94 µM (active) | 
COC[C@@H]1CN(S(=O)(=O)c2cccc(F)c2)C[C@H]1c1ccncc1 | 2.93% |  | 
CCCNc1cc(N2CCC(CCC(=O)Nc3ccc(C)cc3)CC2)ncn1 |  | 12.6 µM (active) | 
CCOC(=O)c1ccc(NC(=O)C2CC(=O)N(c3ccc(C(C)C)cc3)C2)cc1 (configuration not stated) | 10.8% |  | 
Cc1cc(C)cc(-n2ccnc2SCC(=O)Nc2nc3ccccc3s2)c1 | 9.7% |  | 
COc1ccc(-c2cc3c(nc2-c2ccccc2)nc(C(=O)NCCN(C)C)n3C)cc1OC |  | 3.98 µM (active) | 
COc1ccc(NC(=O)Cn2cc(C(=O)c3ccncc3)c(=O)c3cc(C)ccc32)cc1Cl | -12.7% |  | 
Cc1cc(CNC(=O)C2CCCN(C3CCN(CCc4ccccc4)CC3)C2)on1 (configuration not stated) | -24.4% |  | 
O=C(CSc1nc(=O)[nH]c2c1CCCC2)Nc1cc(C(F)(F)F)ccc1Cl | -24.7% |  | 
Cc1ccc2c(c1)N(CC(=O)NCCCN1CCCCC1)C(=O)c1cccnc1O2 |  |  | inactive
O=C(NCc1ccccc1)[C@@H]1Cc2nc[nH]c2CN1Cc1cccc(OC(F)(F)F)c1 |  | 10 µM (active) | 
Cc1cc(C)n(-c2cccc(CN(C)Cc3nc(-c4ccccn4)no3)c2)n1 | -4.1% |  | 
Cc1ccc(-n2nc3n(c2=O)CCN(C(=O)C(C)(C)C)C3)cc1 | 0.934% [at 44.1 µM] |  | 
